Test results: the supplement of paper PMC10849652
Of roughly 7,900 targets only a part is listed; those with a hit were picked by preference. About 0.6% of all pairs of compound and target were hits. A number with no mark means an inactive call.

Compound: c1cn2cc(-c3ccc4cn[nH]c4c3)nc(Nc3ccc(N4CCOCC4)cc3)c2n1 [entospletinib]
Assay: log2 fold change, soluble protein after heating vs DMSO (PISA); higher = thermal stabilisation; K562 cells, 10 uM, 30 min; active = over 0.2 and 3.5 SD of the protein, either way, in both replicates (recomputed)
Summary of the method: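 For each measurement, 10 μM compound was applied for 30 min to K562 cells at 2×10^6 cells/mL. Aliquots were heated for 3 min across 48°C-58°C, pooled, and extracted in PBS with 0.5% NP-40 at 4°C; the supernatant after 21,000xg for 90 min was soluble protein. This was quantified by TMTpro 16plex LC-MS/MS with channel sums equalised, and thermal stability was reported relative to control samples from duplicates, on a log2 fold-change scale.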

Chain of UniProt O60583 (O60583 whole entry, looked up): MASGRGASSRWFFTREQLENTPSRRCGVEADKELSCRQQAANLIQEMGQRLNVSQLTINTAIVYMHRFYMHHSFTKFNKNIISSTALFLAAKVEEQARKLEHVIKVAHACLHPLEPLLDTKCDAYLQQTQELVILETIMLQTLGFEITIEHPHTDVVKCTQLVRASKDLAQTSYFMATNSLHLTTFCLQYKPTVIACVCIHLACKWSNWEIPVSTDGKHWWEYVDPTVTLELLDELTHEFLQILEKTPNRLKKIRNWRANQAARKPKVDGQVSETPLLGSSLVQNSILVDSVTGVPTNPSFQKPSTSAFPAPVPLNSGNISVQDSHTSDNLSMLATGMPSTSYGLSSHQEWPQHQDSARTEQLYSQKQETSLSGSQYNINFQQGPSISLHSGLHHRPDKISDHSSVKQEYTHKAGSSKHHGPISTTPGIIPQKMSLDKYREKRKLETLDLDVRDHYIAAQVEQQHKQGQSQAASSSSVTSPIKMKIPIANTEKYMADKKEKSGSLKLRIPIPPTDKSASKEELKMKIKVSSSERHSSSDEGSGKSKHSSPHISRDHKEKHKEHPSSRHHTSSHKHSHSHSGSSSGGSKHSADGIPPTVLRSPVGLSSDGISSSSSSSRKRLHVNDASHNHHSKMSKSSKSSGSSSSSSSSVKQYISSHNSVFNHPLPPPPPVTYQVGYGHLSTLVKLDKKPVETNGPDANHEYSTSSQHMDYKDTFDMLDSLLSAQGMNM
Chain of UniProt Q9UKF6 (Q9UKF6 whole entry, looked up): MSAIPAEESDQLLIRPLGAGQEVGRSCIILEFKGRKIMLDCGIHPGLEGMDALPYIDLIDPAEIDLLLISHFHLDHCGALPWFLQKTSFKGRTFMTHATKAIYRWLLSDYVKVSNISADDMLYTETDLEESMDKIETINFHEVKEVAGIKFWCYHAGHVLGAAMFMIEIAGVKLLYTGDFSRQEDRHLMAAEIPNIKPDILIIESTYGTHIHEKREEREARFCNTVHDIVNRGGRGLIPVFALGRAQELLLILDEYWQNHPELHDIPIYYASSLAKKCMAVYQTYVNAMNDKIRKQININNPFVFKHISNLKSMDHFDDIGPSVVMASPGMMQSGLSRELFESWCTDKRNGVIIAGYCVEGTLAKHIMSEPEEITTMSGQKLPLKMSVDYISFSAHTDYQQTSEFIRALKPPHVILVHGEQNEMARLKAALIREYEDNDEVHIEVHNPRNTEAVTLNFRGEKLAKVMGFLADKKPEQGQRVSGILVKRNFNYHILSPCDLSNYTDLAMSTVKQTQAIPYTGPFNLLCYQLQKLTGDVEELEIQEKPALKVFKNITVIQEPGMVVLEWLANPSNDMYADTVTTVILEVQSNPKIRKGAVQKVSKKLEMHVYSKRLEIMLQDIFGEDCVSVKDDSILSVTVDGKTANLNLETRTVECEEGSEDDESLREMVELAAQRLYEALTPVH
Chain of UniProt Q16740 (Q16740 whole entry, looked up): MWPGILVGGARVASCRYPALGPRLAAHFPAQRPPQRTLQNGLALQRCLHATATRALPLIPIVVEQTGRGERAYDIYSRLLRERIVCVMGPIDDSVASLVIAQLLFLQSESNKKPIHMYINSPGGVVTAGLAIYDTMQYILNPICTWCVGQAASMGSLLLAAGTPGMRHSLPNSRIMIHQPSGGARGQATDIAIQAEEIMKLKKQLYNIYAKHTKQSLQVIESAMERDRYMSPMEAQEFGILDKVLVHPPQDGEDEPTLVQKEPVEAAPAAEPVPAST
Chain of UniProt Q99807 (Q99807 whole entry, looked up): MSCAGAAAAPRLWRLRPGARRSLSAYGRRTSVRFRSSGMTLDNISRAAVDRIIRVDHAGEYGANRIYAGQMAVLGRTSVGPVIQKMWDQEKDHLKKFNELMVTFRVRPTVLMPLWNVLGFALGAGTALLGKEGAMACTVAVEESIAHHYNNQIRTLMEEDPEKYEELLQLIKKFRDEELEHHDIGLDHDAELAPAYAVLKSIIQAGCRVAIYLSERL
Chain of UniProt Q14746 (Q14746 whole entry, looked up): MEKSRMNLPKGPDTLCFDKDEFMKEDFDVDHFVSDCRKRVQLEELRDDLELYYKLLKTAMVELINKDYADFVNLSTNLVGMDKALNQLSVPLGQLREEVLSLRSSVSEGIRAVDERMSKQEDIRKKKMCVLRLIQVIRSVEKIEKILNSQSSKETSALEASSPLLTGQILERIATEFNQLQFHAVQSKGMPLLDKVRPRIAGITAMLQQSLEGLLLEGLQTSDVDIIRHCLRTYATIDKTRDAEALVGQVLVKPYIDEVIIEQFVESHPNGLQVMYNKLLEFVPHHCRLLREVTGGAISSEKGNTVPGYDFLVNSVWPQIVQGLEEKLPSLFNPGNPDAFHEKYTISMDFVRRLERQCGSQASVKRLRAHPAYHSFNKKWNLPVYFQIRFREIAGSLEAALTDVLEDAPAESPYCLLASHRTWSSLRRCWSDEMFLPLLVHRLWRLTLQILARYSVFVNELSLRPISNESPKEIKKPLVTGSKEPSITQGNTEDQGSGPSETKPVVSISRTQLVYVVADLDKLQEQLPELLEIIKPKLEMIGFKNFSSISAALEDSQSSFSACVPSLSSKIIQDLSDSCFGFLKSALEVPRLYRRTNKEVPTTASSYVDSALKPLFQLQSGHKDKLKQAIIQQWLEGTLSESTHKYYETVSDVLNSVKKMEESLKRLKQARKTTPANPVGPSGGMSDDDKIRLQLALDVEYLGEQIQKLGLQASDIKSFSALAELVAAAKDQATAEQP
Chain of UniProt Q5T5Y3 (Q5T5Y3 whole entry, looked up): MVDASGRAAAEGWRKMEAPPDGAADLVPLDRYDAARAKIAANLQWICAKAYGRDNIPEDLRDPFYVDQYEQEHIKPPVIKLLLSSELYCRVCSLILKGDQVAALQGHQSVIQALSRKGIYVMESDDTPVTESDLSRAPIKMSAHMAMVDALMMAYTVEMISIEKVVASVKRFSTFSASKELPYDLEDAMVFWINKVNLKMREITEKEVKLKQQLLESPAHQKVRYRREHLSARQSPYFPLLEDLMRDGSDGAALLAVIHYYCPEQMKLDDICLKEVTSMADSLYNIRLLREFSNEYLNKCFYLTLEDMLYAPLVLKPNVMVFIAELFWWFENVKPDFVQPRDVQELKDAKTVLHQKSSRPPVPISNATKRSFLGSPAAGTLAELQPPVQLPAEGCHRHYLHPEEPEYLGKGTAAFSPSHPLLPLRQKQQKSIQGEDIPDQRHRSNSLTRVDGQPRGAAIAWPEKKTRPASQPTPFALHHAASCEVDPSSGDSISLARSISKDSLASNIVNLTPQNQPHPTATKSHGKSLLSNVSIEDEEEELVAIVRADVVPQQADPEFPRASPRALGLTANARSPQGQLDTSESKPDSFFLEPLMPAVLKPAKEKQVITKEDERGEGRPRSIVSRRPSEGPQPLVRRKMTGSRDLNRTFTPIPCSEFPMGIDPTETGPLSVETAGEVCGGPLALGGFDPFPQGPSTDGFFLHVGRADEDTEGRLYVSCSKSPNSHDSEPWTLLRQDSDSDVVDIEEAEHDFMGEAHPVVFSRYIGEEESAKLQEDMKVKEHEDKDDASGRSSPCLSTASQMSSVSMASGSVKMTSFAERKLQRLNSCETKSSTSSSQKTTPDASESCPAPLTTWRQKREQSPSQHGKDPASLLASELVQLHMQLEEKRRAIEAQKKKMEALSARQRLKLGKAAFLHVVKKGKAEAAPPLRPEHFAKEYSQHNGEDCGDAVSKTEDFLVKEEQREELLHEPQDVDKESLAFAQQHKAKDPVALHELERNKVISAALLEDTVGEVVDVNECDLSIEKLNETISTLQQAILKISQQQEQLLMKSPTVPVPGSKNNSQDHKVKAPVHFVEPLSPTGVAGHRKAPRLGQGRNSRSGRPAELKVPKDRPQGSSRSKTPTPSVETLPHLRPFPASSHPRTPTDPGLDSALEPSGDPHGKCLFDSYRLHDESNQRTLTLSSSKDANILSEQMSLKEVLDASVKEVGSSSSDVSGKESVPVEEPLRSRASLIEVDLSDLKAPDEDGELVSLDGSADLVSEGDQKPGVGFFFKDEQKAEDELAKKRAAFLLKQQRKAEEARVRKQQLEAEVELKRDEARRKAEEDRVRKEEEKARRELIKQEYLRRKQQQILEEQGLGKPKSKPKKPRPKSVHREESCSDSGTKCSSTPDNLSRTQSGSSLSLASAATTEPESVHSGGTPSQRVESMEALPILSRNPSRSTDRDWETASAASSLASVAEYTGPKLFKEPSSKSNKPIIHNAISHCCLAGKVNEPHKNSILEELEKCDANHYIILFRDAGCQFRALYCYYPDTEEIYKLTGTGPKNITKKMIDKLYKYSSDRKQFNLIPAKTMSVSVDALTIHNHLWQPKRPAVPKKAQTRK
Chain of UniProt Q9NPF2 (Q9NPF2 whole entry, looked up): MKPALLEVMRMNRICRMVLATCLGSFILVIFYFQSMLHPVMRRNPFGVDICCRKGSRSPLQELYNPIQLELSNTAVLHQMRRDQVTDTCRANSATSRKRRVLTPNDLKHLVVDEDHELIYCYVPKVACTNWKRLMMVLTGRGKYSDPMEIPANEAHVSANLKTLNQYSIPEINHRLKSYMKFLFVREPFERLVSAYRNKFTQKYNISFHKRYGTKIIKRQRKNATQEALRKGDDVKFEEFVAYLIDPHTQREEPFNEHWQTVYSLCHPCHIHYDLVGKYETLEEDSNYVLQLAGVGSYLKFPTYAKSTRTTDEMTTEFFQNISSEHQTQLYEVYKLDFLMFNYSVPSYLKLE
Chain of UniProt Q7KZN9 (Q7KZN9 whole entry, looked up): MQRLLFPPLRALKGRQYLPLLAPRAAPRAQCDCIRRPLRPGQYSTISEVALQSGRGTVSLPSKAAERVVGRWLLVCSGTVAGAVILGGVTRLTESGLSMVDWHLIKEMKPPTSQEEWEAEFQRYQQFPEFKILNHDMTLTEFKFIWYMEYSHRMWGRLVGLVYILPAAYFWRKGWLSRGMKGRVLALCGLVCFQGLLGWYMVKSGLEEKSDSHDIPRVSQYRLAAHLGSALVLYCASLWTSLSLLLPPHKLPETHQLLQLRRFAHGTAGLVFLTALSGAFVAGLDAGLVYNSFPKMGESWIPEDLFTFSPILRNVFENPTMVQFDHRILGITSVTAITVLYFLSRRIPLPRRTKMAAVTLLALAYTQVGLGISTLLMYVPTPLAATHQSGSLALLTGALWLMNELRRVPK

| Target | log2 fold change |
| --- | --- |
| CPSF3 (UniProt Q9UKF6) | 0 |
| CLPP (UniProt Q16740) | 0.01 |
| CD53 (UniProt P19397) | 0.073 |
| CHST11 (UniProt Q9NPF2) | -0.1 |
| COQ7 (UniProt Q99807) | 0.026 |
| CDK17 isoform 2 (UniProt Q00537) | 0.067 |
| CHCHD2 (UniProt Q9Y6H1) | 0.028 |
| CSE1L (UniProt P55060) | -0.003 |
| CIR1 (UniProt Q86X95) | 0.024 |
| CCNT2 (UniProt O60583) | -0.05 |
| CFAP58 (UniProt Q5T655) | -1.11 (active) |
| CAVIN1 (UniProt Q6NZI2) | 0.076 |
| CMTM3 (UniProt Q96MX0) | 0.043 |
| CSNK2A2 (UniProt P19784) | 0.096 |
| COX15 (UniProt Q7KZN9) | -0.169 |
| COMMD1 (UniProt Q8N668) | -0.013 |
| CDKN2AIP (UniProt Q9NXV6) | -0.014 |
| CCZ1 (UniProt P86791) | 0.039 |
| CPD (UniProt O75976) | 0.011 |

| Target | log2 fold change |
| --- | --- |
| CPT1A (UniProt P50416) | 0.019 |
| C19orf54 (UniProt Q5BKX5) | 0.17 |
| CS (UniProt F8VU34) | 0.063 |
| CAMSAP1 isoform 3 (UniProt Q5T5Y3) | -0.003 |
| CEPT1 (UniProt Q9Y6K0) | 0.033 |
| CES2 isoform 4 (UniProt O00748) | 0.02 |
| COG2 (UniProt Q14746) | -0.103 |
| CKS1B (UniProt P61024) | 0 |
| CSNK1A1 (UniProt P48729) | 0.009 |
| CSTF3 (UniProt Q12996) | -0.064 |
| CA1 (UniProt P00915) | 0.018 |
| CD81 (UniProt P60033) | 0.019 |
| CHP1 (UniProt Q99653) | 0.044 |
| CELF2 isoform 3 (UniProt O95319) | 0.009 |
| CSNK2B (UniProt P67870) | 0.077 |
| CCDC59 (UniProt Q9P031) | 0.002 |
| CLCN5 isoform 2 (UniProt P51795) | -0.014 |
| CASC3 (UniProt O15234) | 0.485 (active) |
| COX5B (UniProt P10606) | 0.005 |
